Measured values: PubChem BioAssay AID504850 (National Center for Advancing Translational Sciences (NCATS), 2011)
Out of some 2,300 compounds screened, about 1,200 (52%) were called active. About 34% were inconclusive and are not listed. The set was probably picked from earlier hits. This is one part of the list. Values without a mark were called inactive. Calls come from the whole dose curve; as a rule, active = well fitted inhibition curve with a large enough effect; inconclusive = small, poorly fitted or top-dose-only effect, or effect the other way; inactive = no such curve, though single readings can be large or run the other way.

Test: Confirmation screen for delayed death inhibitors of the malarial parasite plastid, 48 hour incubation; note: nearly all actives have a fitted effect of over 65% in size
Details: P. falciparum-infected erythrocytes, luciferase growth; series mostly up to 28.7 µM; activity change, negative = inhibition: at the top concentration
Description: The goal of this screen is to discover new antimalarial compounds that act by inhibiting the development of the apicoplast in the malarial parasite Plasmodium falciparum. The biochemical processes that make this organelle essential for erythrocytic stage parasites are not well understood. However, antibiotics, such as azithromycin and tetracycline, which target the apicoplast translational machinery, have a potent antimalarial effect. […] We have developed a cell-based assay that measures parasite growth based on the expression of an integrated copy of a firefly luciferase reporter. To detect small molecules that cause this "delayed death phenotype, erythrocytes infected with the luciferase-expressing parasites were incubated with compounds for either one or two generations, corresponding to 48 and 96 hours, respectively. Compounds that inhibit parasite growth in the second generation, but not the first, should be enriched in antimalarials that target the apicoplast. Growth inhibition is detected by a decrease in luciferase activity. MLPCN Grant: R21 NS059500 Assay Provider: David Fidock and Eric Ekland, Columbia University Keywords: NIH Roadmap, MLPCN, MLI, MLSMR, qHTS, NCGC, qHTS, malaria, luciferase, viability
Four microliters of culture medium (RPMI 1640 with 0.5% w/v Albumax (GIBCO), 24 mM sodium bicarbonate and 10 ug/mL gentamycin) were dispensed by a Multi-drop Combi into white solid 1536-well plates (Grenier) and 23 nL compound was added by a pin tool. Four microliters of infected erythrocytes (2% hematocrit, 0.1% parasitemia final concentration) in culture medium were dispensed and the plates incubated for 48 hours at 37 C in 5% CO2. Two microliters of luciferase detection reagent was added and luminescence was detected by a ViewLux (PerkinElmer) reader.
% is set by controls: 0 for no effect and ±100 for the full control effect; potency is the fitted concentration of half-maximal effect.

Row | Compound | Potency | activity change, negative = inhibition [%]
1 | O=C(COc1cccc2ccccc12)Nc1ccc(Cl)cc1C(=O)O | – | -10
2 | Cc1cccc(NC(=O)C(C)Sc2nc3ccccc3c(=O)n2CCCN2CCOCC2)c1 (stereo unspecified) | 12.6 µM (active) | –
3 | COc1ccccc1OCC(=O)Nc1cc(Cl)ccc1Oc1ccccc1 | – | -11.9
4 | Brc1ccc(/C=N/Nc2ncnc3c2cnn3Cc2ccccc2)cc1 | 3.98 µM (active) | –
5 | CCc1nc(SCC(=O)Nc2ccc(N(C)C)cc2)n[nH]1 | – | -31.7
6 | Cc1ccc(Nc2cc(C)nc3ccc(C)cc23)cc1 | 10 µM (active) | –
7 | CC(C)(C)C(=O)/C(=C\c1cccc([N+](=O)[O-])c1)n1cncn1 | 14.1 µM (active) | –
8 | O=C(NNc1c2ccccc2nc2ccccc12)C(O)c1ccccc1 (stereo unspecified) | 12.6 µM (active) | –
9 | COc1ccc(OCCOc2ccc(S(=O)(=O)N3CCCC3)cc2C(N)=O)cc1 | 11.2 µM (active) | –
10 | O=C(CSc1nc2ccccc2c(=O)n1Cc1ccc(C(=O)NC2CC2)cc1)NCc1ccco1 | 14.1 µM (active) | –
11 | O=C(COc1ccccc1)N1CCN(S(=O)(=O)c2ccc(Br)cc2)CC1 | 11.2 µM (active) | –
12 | CC1CCCC(NC(=O)c2cc(-c3ccncc3)nc3ccccc23)C1C (stereo unspecified) | 11.2 µM (active) | –
13 | Cc1c(C(=O)N2CCC(n3nccc3NC(=O)C3CC3)CC2)[nH]c2ccc(Cl)cc12 | 11.2 µM (active) | –
14 | C/C(CC(=O)NC1CCCCC1)=N\NC(=O)COc1ccc(C)cc1Br | – | -22.2
15 | CC[C@@H]1CC=C[C@H]2[C@H]1C(=O)N(Cc1ccccc1)[C@H]2c1ccoc1 | 7.08 µM (active) | –
16 | CCOc1ccc(-c2c(C(=O)N/N=C/c3ccc(OC(C)C)cc3)nnn2-c2nonc2N)cc1 | 15.8 µM (active) | –
17 | CN(C(=O)CN1C(=O)CCSc2ccc(S(=O)(=O)N3CCCC3)cc21)c1ccccc1 | 11.2 µM (active) | –
18 | N#CC(C#N)=C1C=CC=CN1/C(=C\c1ccco1)C(=O)c1ccc(Br)cc1 | 15.8 µM (active) | –
19 | CCC(=O)N1CCN(c2ccc(NC(=O)c3ccc([N+](=O)[O-])o3)cc2Cl)CC1 | 12.6 µM (active) | –
20 | CC(NC(=O)CCl)c1ccccc1Br (stereo unspecified) | 2.24 µM (active) | –
21 | Cc1ccc(S(=O)(=O)N(CC(=O)NCc2ccco2)c2ccccc2C)cc1 | 12.6 µM (active) | –
22 | CCOC(=O)C1CCCCN1Cc1cccc(OCc2ccccc2)c1 (stereo unspecified) | 14.1 µM (active) | –
23 | Cc1cc(F)ccc1S(=O)(=O)Nc1ccccc1C(=O)Nc1ccccc1-c1nc2ccccc2[nH]1 | 5.62 µM (active) | –

Row | Compound | Potency | activity change, negative = inhibition [%]
24 | CC[C@@H](C)C(NC(=O)OC(C)(C)C)c1cn([C@@H](Cc2ccc(O)cc2)C(=O)N2CCN(C(=O)OC(C)(C)C)CC2)nn1 (stereo partly specified) | 12.6 µM (active) | –
25 | c1ccc(SCc2cn(C[C@H]3CC[C@@H]([C@@H]4CC[C@H](Cn5cc(CSc6ccccc6)nn5)O4)O3)nn2)cc1 | 14.1 µM (active) | –
26 | O=C(NC1C=CS(=O)(=O)C1)c1sc2ccccc2c1Cl (stereo unspecified) | 6.31 µM (active) | –
27 | O=C(NC1CCN(Cc2ccccc2)CC1)C1CCN(c2nnc(-n3cccc3)s2)CC1 | 10 µM (active) | –
28 | O=C(c1ccc(CS(=O)c2ccccc2Cl)o1)N1CCN(c2ccccn2)CC1 (stereo unspecified) | 11.2 µM (active) | –
29 | COc1ccc2c(c1)c(CC(=O)Nc1nnc(C3CC3)s1)c(C)n2C(=O)c1ccc(Cl)cc1 | 14.1 µM (active) | –
30 | Cc1cc(C)c(C(=O)/C=C/c2cccc3ccccc23)c(=O)[nH]1 | 8.91 µM (active) | –
31 | COCCCNC(=O)c1cc2cc3cc(OC)ccc3nc2o1 | 5.01 µM (active) | –
32 | Cc1noc(/C=C/c2nn(C)cc2Cl)c1[N+](=O)[O-] | 12.6 µM (active) | –
33 | CCC1CCCCN1CCCNC(=O)Cn1c(=O)c2cccn2c2cccnc21 (stereo unspecified) | – | -8.96
34 | Fc1ccccc1N1CCN(c2ncnc3nc[nH]c23)CC1 | – | 8.13
35 | Cc1ccc(OCC(=O)NNc2c3ccccc3nc3ccccc23)cc1 | 10 µM (active) | –
36 | Cc1ccc(S(=O)(=O)N(C)C)cc1NC(=O)c1cncc(Br)c1 | 8.91 µM (active) | –
37 | O=C(NNc1nc(-c2ccccc2)cs1)c1ccco1 | 2.24 µM (active) | –
38 | COc1cccc(NC(=O)c2nc(S(C)(=O)=O)ncc2Cl)c1 | – | -26.2
39 | Cc1ccc(-n2ncc3c2CC(C)(C)CC3NC(=O)c2c(C)noc2C)cc1 (stereo unspecified) | 11.2 µM (active) | –
40 | Cc1ccc(C)c(/C=C/C(=O)c2ccccc(=O)c2O)c1 | 14.1 µM (active) | –
41 | Fc1ccc(CSc2nncn2NCc2ccc3c(c2)OCO3)cc1 | – | -19.1
42 | CC(C)C[C@@H](NC(=O)[C@H](Cc1ccccc1)NC(=O)c1cnccn1)B(O)O | 0.178 µM (active) | –
43 | CCn1c(SCC(=O)Nc2ccc(C)cc2)nc2sc3c(c2c1=O)CCN(C)C3 | 1.41 µM (active) | –
44 | Cc1cc(C)n2nc(C(=O)N/N=C/c3c4ccccc4cc4ccccc34)nc2n1 | 8.91 µM (active) | –
45 | C[C@H]1CN=C2N(CCNC(=O)CCC3CCCCC3)[C@H](Cc3ccc(O)cc3)CN21 | 11.2 µM (active) | –
46 | Cc1cc(C)n(Cc2ccc(C(=O)N/N=C/c3ccc(-c4ccc([N+](=O)[O-])cc4)o3)o2)n1 | 8.91 µM (active) | –

Row | Compound | Potency | activity change, negative = inhibition [%]
47 | CCOC(=O)C1=C(C)N=c2s/c(=C\c3ccc(OCC(=O)O)cc3)c(=O)n2C1c1ccc(OC(C)C)cc1 (stereo unspecified) | 5.01 µM (active) | –
48 | COc1ccc(S(=O)(=O)N2CCC(C(=O)Nc3ccccc3N3CCCCC3)CC2)cc1OC | 11.2 µM (active) | –
49 | CC(=O)N1CCSc2ccc(S(=O)(=O)Nc3ccc(C)cc3)cc21 | 10 µM (active) | –
50 | CC(C)C1N=C(c2ccc3c(c2)OCO3)CC(c2ccccc2O)N1 (stereo unspecified) | 12.6 µM (active) | –
51 | COc1cc(/C=C/C(=O)c2ccc(O)cc2)ccc1OCC#N | 12.6 µM (active) | –
52 | O=C(c1ccccc1Br)N1CCN(c2ccccn2)CC1 | – | 5.69
53 | Cc1ccc(-n2cc(CN3CCC(CO)(Cc4cccc(C(F)(F)F)c4)CC3)cn2)cc1 | 7.94 µM (active) | –
54 | CC1CN(C(=O)N2c3ccccc3Sc3ccccc32)CC(C)O1 (stereo unspecified) | 14.1 µM (active) | –
55 | COc1ccc(S(=O)(=O)N2CCCCCC2)cc1C(=O)N(C)CC(=O)Nc1cc(C)ccc1C | 7.94 µM (active) | –
56 | N#CCc1ccc(C(=O)c2ccccc2F)s1 | – | 0.887
57 | C/C(N)=C(/C#N)C(=O)COC(=O)c1cc(C)n(-c2ccc(F)cc2)c1C | 10 µM (active) | –
58 | Cc1cccc(NC(=S)/N=C(\N)Nc2nc(C)c3ccccc3n2)c1 | 12.6 µM (active) | –
59 | CCc1ccc(-c2nc3ccc(Br)cc3c(C(=O)O)c2C)s1 | – | -27.6
60 | O=C(c1ccsc1)N1CCCC(N2CCN(c3cccc(C(F)(F)F)c3)CC2)C1 (stereo unspecified) | 14.1 µM (active) | –
61 | Cc1cc(C)cc(CC(Cc2nc3ccccc3[nH]2)c2nc3ccccc3[nH]2)c1 (stereo unspecified) | 2.24 µM (active) | –
62 | N=C(N)c1ccc(OCCCCCOc2ccc(C(=N)N)cc2)cc1 | 1 µM (active) | –
63 | Cc1ccc(NC(=O)CSc2nc3ccccc3c(=O)n2CCCN2CCCCC2)cc1Cl | 7.94 µM (active) | –
64 | Cn1cc([N+](=O)[O-])c(C(=O)Nc2cnn(Cc3ccc(F)cc3)c2)n1 | – | 6.44
65 | Cc1c(OCC(=O)NCC(O)c2ccccc2)ccc2c3c(c(=O)oc12)CCC3 (stereo unspecified) | 14.1 µM (active) | –
66 | CCCn1cc(S(=O)(=O)c2ccc(Cl)cc2)c(=O)c2cc(OC)ccc21 | 12.6 µM (active) | –
67 | Cc1cc(C)cc(C(=O)NC(CC(N)=O)c2ccc(NCC3CC3)c([N+](=O)[O-])c2)c1 (stereo unspecified) | – | -17.3
68 | CC1=C(C(=O)NC2CC(C)(C)Cc3c2cnn3-c2ccc(C)cc2)OCCO1 (stereo unspecified) | 12.6 µM (active) | –
69 | NC1=NC[C@H](Cc2ccc(O)cc2)N1CCc1cccc(F)c1 | 7.94 µM (active) | –

Row | Compound | Potency | activity change, negative = inhibition [%]
70 | Cc1nc([N+](=O)[O-])c(Sc2nc3ccccc3n2C)n1Cc1ccccc1 | 15.8 µM (active) | –
71 | COc1ccc(C(C)(C)C)cc1NC(=O)c1[nH]c(C)c(C(C)=O)c1C | 7.94 µM (active) | –
72 | COc1ccc(Cl)cc1/C=C/c1ccc2cccc(O)c2n1 | 6.31 µM (active) | –
73 | CN(C)S(=O)(=O)c1cc(NC(=O)c2cc(=O)c3ccccc3o2)ccc1Cl | 11.2 µM (active) | –
74 | COc1ccc(-n2c(=O)/c(=C\c3cccs3)s/c2=C(/C#N)C(=O)N2CCN(C)CC2)cc1 | – | -15.1
75 | Cc1ccc(-n2c(SCC(=O)Nc3ncc(Cl)cc3Cl)nc3ccccc32)cc1 | 11.2 µM (active) | –
76 | Cc1ccc(C(=O)NCCc2nnc3ccc(SCC(=O)NCc4ccc(F)cc4)nn23)cc1 | 10 µM (active) | –
77 | Cc1ccc(/C=N/NC(=O)CSc2nc3ccccc3c(=O)n2-c2ccccc2C)s1 | 11.2 µM (active) | –
78 | CCC1=C/C(=C/c2sc3ccccc3[n+]2CC)CC(C)(C)C1 | 5.62 µM (active) | –
79 | CN(C)c1ccc(CN(C(=O)c2ccccc2Br)C2CCS(=O)(=O)C2)cc1 (stereo unspecified) | 14.1 µM (active) | –
80 | CCC(C)[C@H](NC(=O)NCCCOC(C)C)C(=O)OC (stereo partly specified) | – | 0.984
81 | COc1ccccc1CCNC(=O)CCn1nc(C)c2c(C)n(-c3ccccc3)nc2c1=O | 14.1 µM (active) | –
82 | O=C(c1ccc(S(=O)(=O)Cc2cc(F)ccc2F)c([N+](=O)[O-])c1)N1CCCC1 | 12.6 µM (active) | –
83 | CN(C)c1cc[n+](CC(=O)Nc2ccc(OC(F)F)cc2)cc1 | 2.82 µM (active) | –
84 | CCC/C(=N\NC(=O)c1ccco1)c1ccc(Cl)s1 | 11.2 µM (active) | –
85 | CC(=O)Nc1cccc(Oc2ncnc3scc(-c4ccc(C(C)C)cc4)c23)c1 | 11.2 µM (active) | –
86 | CC(C)=N/N=C1/NC(=O)C(Cc2ccccc2)S1 (stereo unspecified) | 11.2 µM (active) | –
87 | Oc1ccc(-c2n[nH]c(=S)n2-c2ccc3c(c2)OCCO3)c(O)c1 | 0.708 µM (active) | –
88 | Cc1nn(C(C)C(=O)NCCCc2ccccc2)c(=O)c2nn(-c3ccccc3)c(C)c12 (stereo unspecified) | 12.6 µM (active) | –
89 | O=C(C[n+]1ccccc1)Nc1ccc(Cl)c([N+](=O)[O-])c1 | 12.6 µM (active) | –
90 | Cc1ccc(-c2cc(C(=O)N/N=C/c3ccoc3)c3ccccc3n2)cc1 | 12.6 µM (active) | –
91 | O=C(Nc1nnc(SCC(=O)N2CCCC2)s1)C1CC(=O)N(c2ccc(F)cc2)C1 (stereo unspecified) | 11.2 µM (active) | –
